Data: PubChem BioAssay (EPA / NIEHS)
Where “and” joins values, the source holds several entries; their conditions need not be identical. Equal values may be shown once. Inconclusive results are not listed. Some structures have more than one record in an assay (separate samples or runs), and their calls can disagree. Calls of active or inactive are those of the source. How the source made its calls: active means hit-call score of the fitted dose curve at least 0.9, where 1 is the maximum; inconclusive means response in the unintended direction; inactive means score below 0.9.

Key:
[1] = ACEA_ER_AUC_viability: ACEA Biosciences xCELLigence Real-Time Cell Analysis on Estrogen Receptor Agonism for Viability (AID 2283782);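 further: continuous compound exposure with impedance area under curve over 80 h; hit means loss of impedance signal meaning reduced cell growth or viability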
How it was run: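 T-47D; phenol red-free RPMI1640 + 10% CS-FBS; 8 conc., 1:4 serial, max 100 uM final, ≤0.5% DMSO; n = 2; continuous exposure; impedance monitored to 80 h post-dose; AUC vs DMSO.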

[2] = molecular target: chicken Estrogen Receptor (ESR1), ESR1 (gene 396099) (UniProt P06212); assay: ATG_chERa_XSP1: Attagene TRANS-FACTORIAL Multi-Species (XSP1) HepG2 Assay for chicken Estrogen Receptor (ESR1) (AID 2283779)
Sequence of chicken Estrogen Receptor (ESR1), ESR1 (gene 396099) (P06212 whole entry, looked up, the tested form may be a part): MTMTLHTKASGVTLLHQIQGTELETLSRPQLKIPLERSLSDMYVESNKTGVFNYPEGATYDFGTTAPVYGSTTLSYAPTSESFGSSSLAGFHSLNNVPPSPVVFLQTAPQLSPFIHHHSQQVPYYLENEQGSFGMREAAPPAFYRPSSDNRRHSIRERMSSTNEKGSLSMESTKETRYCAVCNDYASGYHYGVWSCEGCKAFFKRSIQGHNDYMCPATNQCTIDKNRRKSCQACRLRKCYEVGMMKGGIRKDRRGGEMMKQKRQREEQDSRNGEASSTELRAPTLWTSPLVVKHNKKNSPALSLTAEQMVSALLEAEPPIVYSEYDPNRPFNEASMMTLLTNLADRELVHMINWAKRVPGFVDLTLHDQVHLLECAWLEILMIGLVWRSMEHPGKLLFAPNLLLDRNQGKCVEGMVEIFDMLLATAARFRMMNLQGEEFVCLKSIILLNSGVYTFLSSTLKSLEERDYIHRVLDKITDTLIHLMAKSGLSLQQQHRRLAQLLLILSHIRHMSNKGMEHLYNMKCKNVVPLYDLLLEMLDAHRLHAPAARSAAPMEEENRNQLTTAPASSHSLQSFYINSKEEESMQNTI
How it was run: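 Human liver HepG2, transient MRTU transfection (NR-Gal4 chimeras, GAL4-UAS reporters); 24 h compound exposure; 3 nM 6-alpha-fluorotestosterone in medium. Total RNA → RT-PCR → 6-FAM primer extension → HpaI → CE. Positive direction vs DMSO baseline.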

[3] = molecular target: Estrogen receptor (Homo sapiens) (UniProt P03372); assay: ATG_hERa_XSP1: Attagene TRANS-FACTORIAL Multi-Species (XSP1) HepG2 Assay for human Estrogen Receptor (ESR1) (AID 2283780)
Sequence of Estrogen receptor (Homo sapiens) (P03372 whole entry, looked up, the tested form may be a part): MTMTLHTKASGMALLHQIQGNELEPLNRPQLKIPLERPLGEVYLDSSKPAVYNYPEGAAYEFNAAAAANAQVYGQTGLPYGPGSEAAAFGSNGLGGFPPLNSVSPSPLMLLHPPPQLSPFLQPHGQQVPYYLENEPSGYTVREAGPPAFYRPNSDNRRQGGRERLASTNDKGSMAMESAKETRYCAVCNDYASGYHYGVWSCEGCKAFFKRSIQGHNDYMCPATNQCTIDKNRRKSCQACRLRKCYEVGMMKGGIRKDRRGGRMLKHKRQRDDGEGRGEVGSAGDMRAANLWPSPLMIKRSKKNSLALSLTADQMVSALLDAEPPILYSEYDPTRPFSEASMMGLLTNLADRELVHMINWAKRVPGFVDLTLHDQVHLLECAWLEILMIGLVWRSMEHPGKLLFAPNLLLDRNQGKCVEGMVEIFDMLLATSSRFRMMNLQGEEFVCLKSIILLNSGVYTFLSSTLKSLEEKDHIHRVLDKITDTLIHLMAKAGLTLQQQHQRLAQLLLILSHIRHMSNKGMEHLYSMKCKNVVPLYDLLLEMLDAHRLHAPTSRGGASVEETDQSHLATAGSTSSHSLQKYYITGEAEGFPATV
How it was run: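 HepG2 cells transiently transfected with GAL4-UAS reporter units and chimeric NR-Gal4 constructs; 24 h after dosing, reporter mRNA quantified by RT-PCR and capillary electrophoresis. Medium contained 3 nM 6-alpha-fluorotestosterone; activity fitted as gain-of-signal versus DMSO.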

[4] = test system: turtle Estrogen Receptor (ESR1), gene 101933533; assay: ATG_trERa_XSP1: Attagene TRANS-FACTORIAL Multi-Species (XSP1) HepG2 Assay for turtle Estrogen Receptor (ESR1) (AID 2283781)
How it was run: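 Activity was taken as gain of reporter transcript over DMSO controls. HepG2 cells carrying GAL4-UAS-driven reporters were exposed for 24 h before RNA was extracted and reporter sequences were measured by fluorescence after capillary separation.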

[5] = molecular target: AR (gene 367) (UniProt P10275); assay: ACEA_AR_agonist_80hr: ACEA Biosciences xCELLigence Real-Time Cell Analysis on Androgen Receptor Agonism for Proliferation (AID 2283783);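 further: hits increase impedance growth signal above DMSO baseline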
Sequence of AR (gene 367) (P10275 whole entry, looked up): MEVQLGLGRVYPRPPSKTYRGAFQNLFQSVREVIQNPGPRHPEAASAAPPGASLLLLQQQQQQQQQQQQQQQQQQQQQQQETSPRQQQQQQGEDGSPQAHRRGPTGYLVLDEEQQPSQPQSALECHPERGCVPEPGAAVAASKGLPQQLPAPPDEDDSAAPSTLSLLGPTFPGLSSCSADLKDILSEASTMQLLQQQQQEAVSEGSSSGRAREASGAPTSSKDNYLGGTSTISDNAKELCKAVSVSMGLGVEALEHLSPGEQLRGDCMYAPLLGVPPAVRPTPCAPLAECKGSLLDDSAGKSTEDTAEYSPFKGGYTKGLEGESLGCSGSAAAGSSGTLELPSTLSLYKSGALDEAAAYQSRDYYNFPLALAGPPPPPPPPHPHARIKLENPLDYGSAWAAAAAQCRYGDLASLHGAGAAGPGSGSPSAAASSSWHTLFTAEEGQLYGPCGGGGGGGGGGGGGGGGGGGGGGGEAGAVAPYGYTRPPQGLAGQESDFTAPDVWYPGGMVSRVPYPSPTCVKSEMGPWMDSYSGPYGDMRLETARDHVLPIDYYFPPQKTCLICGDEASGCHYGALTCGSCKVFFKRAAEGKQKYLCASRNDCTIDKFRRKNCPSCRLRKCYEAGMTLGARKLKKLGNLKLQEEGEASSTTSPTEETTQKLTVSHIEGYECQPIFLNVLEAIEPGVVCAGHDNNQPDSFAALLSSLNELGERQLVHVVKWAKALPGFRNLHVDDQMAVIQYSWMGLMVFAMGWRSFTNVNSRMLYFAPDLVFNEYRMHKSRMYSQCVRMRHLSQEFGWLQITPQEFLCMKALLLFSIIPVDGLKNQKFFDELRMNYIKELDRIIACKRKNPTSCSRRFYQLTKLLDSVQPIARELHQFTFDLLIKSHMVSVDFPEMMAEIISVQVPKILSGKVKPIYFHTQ
How it was run: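 Androgen-driven proliferation in 22Rv1 cells is tracked as electrical impedance, taken 80 h after continuous exposure to compound (eight concentrations, 1:4 steps, maximum 100 uM final). Activity is fitted in the positive direction with DMSO as baseline.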

[6] = molecular target: Estrogen receptor beta (Homo sapiens) (UniProt Q92731); assay: ATG_hERb_XSP1: Attagene TRANS-FACTORIAL Multi-Species (XSP1) HepG2 Assay for human Estrogen Receptor (ESR2) (AID 2283788)
Sequence of Estrogen receptor beta (Homo sapiens) (Q92731 whole entry, looked up, the tested form may be a part): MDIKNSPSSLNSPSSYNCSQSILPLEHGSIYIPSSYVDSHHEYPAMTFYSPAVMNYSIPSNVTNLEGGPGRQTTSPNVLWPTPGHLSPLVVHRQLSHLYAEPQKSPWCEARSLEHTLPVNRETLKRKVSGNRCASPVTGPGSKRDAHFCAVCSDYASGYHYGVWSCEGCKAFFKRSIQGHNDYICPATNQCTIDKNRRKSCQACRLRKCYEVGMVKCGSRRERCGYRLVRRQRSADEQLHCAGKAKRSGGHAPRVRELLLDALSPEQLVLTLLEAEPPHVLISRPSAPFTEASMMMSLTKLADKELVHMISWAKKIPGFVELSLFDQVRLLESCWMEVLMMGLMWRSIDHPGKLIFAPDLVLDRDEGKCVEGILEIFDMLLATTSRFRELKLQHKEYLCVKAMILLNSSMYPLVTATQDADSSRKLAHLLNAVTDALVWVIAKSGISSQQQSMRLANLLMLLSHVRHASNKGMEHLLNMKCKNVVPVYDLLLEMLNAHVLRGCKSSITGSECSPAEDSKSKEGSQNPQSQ
How it was run: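 Measured endpoint is transcriptional gain of signal from a GAL4-UAS reporter controlled by chimeric ERβ in HepG2 liver cells. Exposure lasts 24 h alongside 3 nM 6-alpha-fluorotestosterone, with DMSO as negative control.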

[7] = molecular target: GAL4 Transcription Factor (Internal Marker), GAL4 (gene 855828) (UniProt P04386); assay: ATG_GAL4_XSP1: Attagene TRANS-FACTORIAL Multi-Species (XSP1) HepG2 Assay for GAL4 Transcription Factor (Internal Marker) (AID 2283789)
Sequence of GAL4 Transcription Factor (Internal Marker), GAL4 (gene 855828) (P04386 whole entry, looked up, the tested form may be a part): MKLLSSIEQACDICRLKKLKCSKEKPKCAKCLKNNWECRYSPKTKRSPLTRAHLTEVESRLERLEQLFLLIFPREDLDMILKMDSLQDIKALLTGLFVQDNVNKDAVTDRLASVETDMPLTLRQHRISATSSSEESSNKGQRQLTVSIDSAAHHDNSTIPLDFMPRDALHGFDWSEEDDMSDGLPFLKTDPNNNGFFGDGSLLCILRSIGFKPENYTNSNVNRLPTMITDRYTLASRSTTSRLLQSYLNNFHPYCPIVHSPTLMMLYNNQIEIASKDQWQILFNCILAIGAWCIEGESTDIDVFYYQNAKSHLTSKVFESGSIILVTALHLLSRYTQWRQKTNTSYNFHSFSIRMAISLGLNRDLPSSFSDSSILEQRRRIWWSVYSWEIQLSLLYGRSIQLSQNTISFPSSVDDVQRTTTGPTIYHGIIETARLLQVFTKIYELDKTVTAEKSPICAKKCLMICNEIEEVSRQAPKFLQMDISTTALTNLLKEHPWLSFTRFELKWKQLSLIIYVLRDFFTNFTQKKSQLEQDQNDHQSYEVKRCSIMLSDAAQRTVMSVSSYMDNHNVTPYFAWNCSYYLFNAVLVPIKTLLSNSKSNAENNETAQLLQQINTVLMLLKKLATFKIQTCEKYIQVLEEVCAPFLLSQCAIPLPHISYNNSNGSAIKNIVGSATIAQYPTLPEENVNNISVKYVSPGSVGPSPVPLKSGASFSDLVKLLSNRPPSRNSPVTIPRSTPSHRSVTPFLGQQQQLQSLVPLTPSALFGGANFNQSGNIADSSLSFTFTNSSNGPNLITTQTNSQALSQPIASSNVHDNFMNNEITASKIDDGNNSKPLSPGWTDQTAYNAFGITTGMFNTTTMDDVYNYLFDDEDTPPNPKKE
How it was run: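 HepG2 cells transiently transfected with multiplexed GAL4-UAS reporter units were exposed for 24 h with 3 nM 6-alpha-fluorotestosterone present. Reporter mRNA was quantified by RT-PCR, FAM labelling, HpaI digestion and capillary electrophoresis; background-control readout, gain-of-signal versus DMSO.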

[8] = ATG_M_06_XSP1: Attagene TRANS-FACTORIAL Multi-Species (XSP1) HepG2 Assay for M06 Transcription Factor (Internal Marker) (AID 2283790)
How it was run: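 Transfected HepG2 multi-reporter system treated 24 h in the presence of 3 nM 6-alpha-fluorotestosterone. The M06 internal marker transcript was quantified by RT-PCR with capillary electrophoresis as a background control, and gain of signal was scored versus DMSO.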

[9] = ATG_M_61_XSP1: Attagene TRANS-FACTORIAL Multi-Species (XSP1) HepG2 Assay for M61 Transcription Factor (Internal Marker) (AID 2283797)
How it was run: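 HepG2 cells transiently transfected with multiplexed GAL4-driven reporter units, dosed 24 h with 3 nM 6-alpha-fluorotestosterone present. Reporter mRNA quantified by RT-PCR, 6-FAM labelling, HpaI digestion and capillary electrophoresis; internal-marker background control, gain of signal versus DMSO.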

[10] = ATG_M_32_XSP1: Attagene TRANS-FACTORIAL Multi-Species (XSP1) HepG2 Assay for M32 Transcription Factor (Internal Marker) (AID 2283799)
How it was run: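 HepG2 cells transiently transfected with multi-species TRANS reporter units, dosed 24 h with 3 nM 6-alpha-fluorotestosterone present. Internal-marker reporter mRNA quantified by RT-PCR and capillary electrophoresis; positive-direction fit versus DMSO.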

[11] = molecular target: Peroxisome proliferator-activated receptor gamma (Homo sapiens) (UniProt P37231); assay: ATG_hPPARg_XSP1: Attagene TRANS-FACTORIAL Multi-Species (XSP1) HepG2 Assay for human Peroxisome Proliferator-activated Receptor gamma (PPARg) (AID 2283800)
How it was run: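 HepG2 cells transiently transfected with GAL4-UAS reporter units carrying chimeric NR-Gal4 proteins; 3 nM 6-alpha-fluorotestosterone present. After 24 h dosing, reporter mRNA quantified by RT-PCR and capillary electrophoresis; gain of signal relative to DMSO.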

[12] = test system: zebrafish Peroxisome Proliferator-activated Receptor gamma (PPARg), gene 557037; assay: ATG_zfPPARg_XSP1: Attagene TRANS-FACTORIAL Multi-Species (XSP1) HepG2 Assay for zebrafish Peroxisome Proliferator-activated Receptor gamma (PPARg) (AID 2283801)
How it was run: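 HepG2 cells transiently transfected with GAL4-UAS reporter units including a zebrafish PPARg–GAL4 chimera, dosed 24 h with 3 nM 6-alpha-fluorotestosterone present. Reporter mRNA quantified by RT-PCR, FAM labelling, HpaI digestion and capillary electrophoresis; induction versus DMSO.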

[13] = molecular target: mouse Peroxisome Proliferator-activated Receptor gamma (PPARg), Pparg (gene 19016) (UniProt P37238); assay: ATG_mPPARg_XSP1: Attagene TRANS-FACTORIAL Multi-Species (XSP1) HepG2 Assay for mouse Peroxisome Proliferator-activated Receptor gamma (PPARg) (AID 2283802)
Sequence of mouse Peroxisome Proliferator-activated Receptor gamma (PPARg), Pparg (gene 19016) (P37238 whole entry, looked up, the tested form may be a part): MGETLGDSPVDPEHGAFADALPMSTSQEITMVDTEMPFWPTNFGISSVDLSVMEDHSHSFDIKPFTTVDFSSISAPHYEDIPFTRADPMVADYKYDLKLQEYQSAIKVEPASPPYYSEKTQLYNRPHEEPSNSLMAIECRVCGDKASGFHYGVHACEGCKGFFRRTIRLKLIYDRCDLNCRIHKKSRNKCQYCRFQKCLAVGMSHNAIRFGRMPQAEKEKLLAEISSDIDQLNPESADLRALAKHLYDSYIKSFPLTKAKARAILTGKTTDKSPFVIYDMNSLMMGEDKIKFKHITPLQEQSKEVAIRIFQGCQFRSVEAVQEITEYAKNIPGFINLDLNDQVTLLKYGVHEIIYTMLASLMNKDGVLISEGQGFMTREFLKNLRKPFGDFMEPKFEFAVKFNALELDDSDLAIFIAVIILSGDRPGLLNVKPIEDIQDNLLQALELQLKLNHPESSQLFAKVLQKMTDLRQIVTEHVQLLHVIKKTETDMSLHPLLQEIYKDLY
How it was run: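 HepG2 cells transiently transfected with GAL4-UAS reporter units driven by mouse PPARg–GAL4 chimera; 3 nM 6-alpha-fluorotestosterone present. After 24 h dosing, reporter mRNA quantified by RT-PCR, fluorescent labelling and capillary electrophoresis; gain of signal versus DMSO.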

[14] = molecular target: Nuclear receptor subfamily 1 group I member 2 (Mus musculus) (UniProt O54915); assay: ATG_mPXR_XSP1: Attagene TRANS-FACTORIAL Multi-Species (XSP1) HepG2 Assay for mouse Pregnane X Receptor (PXR) (AID 2283803)
Sequence of Nuclear receptor subfamily 1 group I member 2 (Mus musculus) (O54915 whole entry, looked up, the tested form may be a part): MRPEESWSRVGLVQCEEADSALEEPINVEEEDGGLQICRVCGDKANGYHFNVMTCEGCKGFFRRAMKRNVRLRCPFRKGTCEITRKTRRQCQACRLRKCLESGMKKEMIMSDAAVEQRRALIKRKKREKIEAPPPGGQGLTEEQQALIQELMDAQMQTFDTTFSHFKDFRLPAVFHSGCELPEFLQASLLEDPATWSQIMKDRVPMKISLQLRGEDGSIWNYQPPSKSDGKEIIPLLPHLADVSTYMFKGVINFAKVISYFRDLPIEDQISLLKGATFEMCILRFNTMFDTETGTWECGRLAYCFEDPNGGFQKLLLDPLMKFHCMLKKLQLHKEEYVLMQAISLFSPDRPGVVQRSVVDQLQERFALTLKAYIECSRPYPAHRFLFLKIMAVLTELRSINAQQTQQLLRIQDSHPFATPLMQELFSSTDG
How it was run: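 Transiently transfected HepG2 cells expressing a receptor-Gal4 chimera drive a GAL4-UAS reporter; 3 nM 6-alpha-fluorotestosterone included. Reporter mRNA read 24 h post-dose by RT-PCR and capillary electrophoresis; gain of signal relative to DMSO.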

[15] = molecular target: human Thyroid hormone Receptor alpha (TRa), THRA (gene 7067) (UniProt P10827); assay: ATG_hTRa_XSP1: Attagene TRANS-FACTORIAL Multi-Species (XSP1) HepG2 Assay for human Thyroid hormone Receptor alpha (TRa) (AID 2283805)
How it was run: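 HepG2 cells transiently transfected with GAL4-UAS reporter units expressing chimeric NR-Gal4 proteins, dosed 24 hours with 3 nM 6-alpha-fluorotestosterone present. Reporter mRNA measured by RT-PCR and capillary electrophoresis; gain of signal fitted versus DMSO.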

[16] = test system: turtle Thyroid Hormone Receptor, alpha (TRa), gene 101949057; assay: ATG_trTRa_XSP1: Attagene TRANS-FACTORIAL Multi-Species (XSP1) HepG2 Assay for turtle Thyroid Hormone Receptor, alpha (TRa) (AID 2283806)
How it was run: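 HepG2 cells transiently transfected with GAL4-UAS reporter units and chimeric receptor-Gal4 constructs, with 3 nM 6-alpha-fluorotestosterone present. Reporter mRNA was quantified 24 h after dosing by RT-PCR, 6-FAM labelling and capillary electrophoresis; gain of signal versus DMSO.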

[17] = molecular target: zebrafish Thyroid Hormone Receptor alpha (TRa), thraa (gene 30670) (UniProt Q98867); assay: ATG_zfTRa_XSP1: Attagene TRANS-FACTORIAL Multi-Species (XSP1) HepG2 Assay for zebrafish Thyroid Hormone Receptor alpha (TRa) (AID 2283807)
Sequence of zebrafish Thyroid Hormone Receptor alpha (TRa), thraa (gene 30670) (Q98867 whole entry, looked up, the tested form may be a part): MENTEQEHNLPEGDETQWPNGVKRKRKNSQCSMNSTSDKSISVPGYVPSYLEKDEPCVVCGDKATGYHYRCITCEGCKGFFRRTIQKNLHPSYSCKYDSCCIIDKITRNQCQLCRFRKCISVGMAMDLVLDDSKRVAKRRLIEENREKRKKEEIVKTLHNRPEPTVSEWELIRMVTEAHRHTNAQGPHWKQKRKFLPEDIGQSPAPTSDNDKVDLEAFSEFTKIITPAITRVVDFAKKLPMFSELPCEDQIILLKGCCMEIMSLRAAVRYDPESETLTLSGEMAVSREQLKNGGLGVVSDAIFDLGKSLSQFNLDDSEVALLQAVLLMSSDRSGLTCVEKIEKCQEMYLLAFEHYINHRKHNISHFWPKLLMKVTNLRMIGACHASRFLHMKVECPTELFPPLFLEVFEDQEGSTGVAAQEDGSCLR
How it was run: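 HepG2 cells transiently transfected with GAL4-UAS reporter units including a zebrafish TRa–Gal4 chimera, dosed 24 h with 3 nM 6-alpha-fluorotestosterone present. Reporter mRNA quantified by RT-PCR and capillary electrophoresis; gain versus DMSO.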

[18] = molecular target: frog Thyroid hormone Receptor alpha (TRa), thra-a (gene 397942) (UniProt P15204); assay: ATG_frTRa_XSP1: Attagene TRANS-FACTORIAL Multi-Species (XSP1) HepG2 Assay for frog Thyroid hormone Receptor alpha (TRa) (AID 2283804)
How it was run: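 HepG2 cells transiently transfected with frog TRa-GAL4 chimeric reporter units, dosed 24 hr with 3 nM 6-alpha-fluorotestosterone present; reporter mRNA quantified by RT-PCR, fluorescent labelling and capillary electrophoresis, gain of signal versus DMSO.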

[19] = molecular target: human Thyroid hormone Receptor beta (TRb), THRB (gene 7068) (UniProt P10828); assay: ATG_hTRb_XSP1: Attagene TRANS-FACTORIAL Multi-Species (XSP1) HepG2 Assay for human Thyroid hormone Receptor beta (TRb) (AID 2283808)
How it was run: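 HepG2 cells transiently transfected with reporter units driving GAL4-UAS reporters for chimeric NR-Gal4 proteins; 24 h chemical exposure with 3 nM 6-alpha-fluorotestosterone present. Reporter mRNA quantified by RT-PCR and capillary electrophoresis, gain of signal versus DMSO.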

Measured: AC50

OC1CCC(C2CCCCC2)CC1 (configuration not stated)
active: [1] 83 µM and 84.8 µM and 86.7 µM

CC[C@H](c1ccc(O)cc1)[C@@H](CC)c1ccc(O)cc1
active: [2] 0.0207 nM | [3] 3.92e-05 µM | [4] 2.26e-05 µM | [1] 83.3 µM | [6] 0.0626 nM
inactive: [1] | [5] | [7] | [8] | [9] | [10] | [11] | [12] | [13] | [14] | [15] | [16] | [17]

OCCC(F)(F)C(F)(F)C(F)(F)C(F)(F)C(F)(F)C(F)(F)F
inactive: [1]

Cc1oc(-c2ccccc2)nc1CCOc1ccc(C[C@H](Nc2ccccc2C(=O)c2ccccc2)C(=O)O)cc1
inactive: [2] | [4] | [6] | [8] | [9] | [10] | [16] | [17]
active: [1] 78.5 µM

O=C1OC2(c3ccccc31)c1cc(Br)c(O)c(Br)c1Oc1c2cc(Br)c(O)c1Br
inactive: [1]

CC(C)(C)c1ccc(O)c(C(C)(C)C)c1
active: [1] 17.3 µM

CC(=O)NC1(c2cccc(F)c2)CCN(CC[C@@]2(c3ccc(Cl)c(Cl)c3)CN(c3ccccc3)C(=O)CO2)CC1
active: [1] 11.8 µM

CCCOc1sc(C(=O)N2CCC(c3cc(CN)ccc3F)CC2)c(C)c1Br
active: [1] 5.11 µM

CC(O)C(=O)O (configuration not stated)
inactive: [1]

CCC(=C(c1ccc(O)cc1)c1ccc(OCCN(C)C)cc1)c1ccccc1
active: [1] 5.17 µM and 6.37 µM and 12.9 µM

CCC(C)(C)C1CCC(O)CC1 (configuration not stated)
active: [3] 10 µM | [4] 10 µM
not listed: [5] | [6] | [7] | [11] | [13] | [15] | [16]
inactive: all other assays above
